The results in this text go back to the supplement of paper PMC7156485.

± gives the standard deviation of the averaged measurements.
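Also: TDF denotes transformed human dermal fibroblasts of mesenchymal origin.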

In the assay the test system is TDF. Nature of the assay: cell number relative to DMSO (% of DMSO); higher = more cells (less growth inhibition / toxicity). Conditions: concentration: 10 µM; 24 h. In a few lines: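 Compounds were applied at 10 µM for 24 h at 37 °C, in triplicate, to HCC1569 and TDF cells. The cells were then fixed and stained for H1.0, and nuclei were counterstained with DAPI. Nuclear H1.0 intensity or cell number is reported relative to the plate control as a percent, taking the median of replicates. Smoothing for positional effects was applied to HCC1569 values only.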
`CN1Cc2c(N)cccc2C(c2ccccc2)C1.O=C(O)C=CC(=O)O` (stereo not given) [Nomifensine maleate]: the cell number was determined as 104.

The compound `COc1cc2nc(N3CCN(C(=O)C4COc5ccccc5O4)CC3)nc(N)c2cc1OC.CS(=O)(=O)O` (stereo not given) [Doxazosin mesylate] yielded a cell number of 103.

As for `COc1ccc(CCN(C)CCCC(C#N)(c2cc(OC)c(OC)c(OC)c2)C(C)C)cc1OC.Cl` (racemic), the cell number was 109.

In turn, `COc1ccc2[nH]cc(CCNC(C)=O)c2c1` [Melatonin] came in with a cell number of 99.5 ± 3.

In turn, `O=c1cc(N2CCNCC2)oc2c(-c3ccccc3)cccc12` showed a cell number of 98.3.

For the compound `CN1CCN(C2Cc3ccccc3Sc3ccc(Cl)cc32)CC1.O=C(O)C=CC(=O)O` (stereo not given) [Clorotepine maleate], the cell number was 102.

Regarding `Cl.Clc1ccc(Cn2c(CN3CCCC3)nc3ccccc32)cc1` [Clemizole hydrochloride], the cell number amounted to 112.

`CCCCCCCC/C=C\CCCCCCCC(=O)NCC(=O)O` [[(9Z)-9-octadecenoylamino]acetic acid] came in with a cell number of 100.

Compound `O=C(O)c1cccnc1C(=O)O` [Quinolinic acid] gave a cell number of 102.

As for `NC(CCCP(=O)(O)O)C(=O)O` (racemic), the cell number was found to be 105.

Take `N=C([NH3+])N1CCc2ccccc2C1.N=C([NH3+])N1CCc2ccccc2C1.O=S(=O)([O-])[O-]` [Debrisoquin sulfate]: the cell number amounted to 107.

For the compound `CCN(CC)CCCC(C)Nc1c2ccc(Cl)cc2nc2ccc(OC)cc12` (stereo not given) [Quinacrine], the cell number is 39.5.

`CCc1c(CC(N)=O)c2cc(OCCCP(=O)(O)O)ccc2n1Cc1ccccc1` returned a cell number of 104.

In the case of `COc1cc(-c2oc3cc(O)cc(O)c3c(=O)c2O)ccc1O` [Isorhamnetine], the cell number was found to be 97.1.

In the case of `CCC(C)N(C)C(=O)c1cc2ccccc2c(-c2ccccc2Cl)n1` (stereo not given), the cell number is 110.

`Cc1ccccc1/N=N/c1ccc(NC(=O)c2ccnn2C)c(C)c1` had a cell number of 98.7.

Take `CC(N)(Cc1ccc(O)c(O)c1)C(=O)O` [L-alpha-Methyl DOPA]: the cell number amounted to 98.5.

`Cc1ccccc1C=CC1=NCCN1.O=C(O)C(=O)O` [Metrazoline oxalate] returned a cell number of 81.

Regarding `O=C(O)C=CC(=O)O.c1cnc(N2CCN(Cc3ccc4c(c3)OCO4)CC2)nc1` [Piribedil maleate], the cell number came to 116.

As to `COc1ccc(Cl)cc1C(=O)NCCc1ccc(S(=O)(=O)NC(=O)NC2CCCCC2)cc1` [Glibenclamide], the cell number worked out at 105.

`COCCc1ccc(OCC(O)CNC(C)C)cc1` (stereo not given) [Metoprolol] had a cell number of 99.5.

As to `COc1c(O)c2c(=O)cc(OC)c3c4c(OC)cc(=O)c5c(O)c(OC)c6c(c(c1CC(C)(O)C6C(C)=O)c23)c54` (stereo not given) [Hypocrellin A], the cell number was 67.1.

Consider `O=C(Nc1cccc(Nc2nccc(Nc3cccc(C(F)(F)F)c3)n2)c1)C1CC1` [Aurora Kinase Inhibitor III], for which the cell number is 35.8 ± 3.4.

The compound `CCn1cc(C(=O)O)c(=O)c2cc(F)c(N3CCNC(C)C3)c(F)c21.Cl` (stereo not given) [Lomefloxacin hydrochloride] had a cell number of 102.

Turning to `COC1C=COC2(C)Oc3c(C)c(O)c4c(c3C2=O)C(=O)C(=CNN2CCN(C)CC2)C(=C4O)NC(=O)C(C)=CC=CC(C)C(O)C(C)C(O)C(C)C(OC(C)=O)C1C` (stereo not given) [Rifampicin], the cell number was determined as 106 ± 1.9.

`Cc1c(Cl)cccc1Nc1ccccc1C(=O)O` [Tolfenamic acid] returned a cell number of 105.

In turn, `CC(C)=CCCC(C)=CCOc1ccc2ccc(=O)oc2c1` [Auraptene] yielded a cell number of 103.

On to `CCCc1cc(=O)oc2c(C(=O)N3CCCc4ccccc43)c(OC)cc(OC)c12`, for which the cell number amounted to 46.1.

As to `C#CC1(O)CCC2C3CCC4=CC(=O)CCC4C3CCC21C` (stereo not given) [Norethindrone], the cell number is 91.

Compound `CCC1(O)CC2CN(CCc3c([nH]c4ccccc34)C(C(=O)OC)(c3cc4c(cc3OC)N(C)C3C(O)(C(=O)OC)C(OC(C)=O)C5(CC)C=CCN6CCC43C65)C2)C1` (stereo not given) [Vinblastine] gave a cell number of 9.51.

On to `Nc1ncnc2n[nH]c(Nc3ccc(F)cc3)c12` [MNK1 Inhibitor], for which the cell number is 110.

`O=C(Nc1nc2ccccc2n1CCN1CCOCC1)c1cccc([N+](=O)[O-])c1` [IRAK-1/4 Inhibitor] yielded a cell number of 104.

`CNCC(O)c1cccc(O)c1.Cl` (stereo not given) [Phenylephrine hydrochloride] yielded a cell number of 101.

`COc1cc2c(cc1OC)C(c1ccccc1)CN(C)CC2.O=C(O)C=CC(=O)O` (stereo not given) yielded a cell number of 98.3.

`CC(C(=O)O)c1cccc(Oc2ccccc2)c1` (stereo not given) [Fenoprofen] yielded a cell number of 101.

`COC(=O)C1C2CC3c4[nH]c5cc(OC)ccc5c4CCN3CC2CC(OC(=O)c2cc(OC)c(OC)c(OC)c2)C1OC` (stereo not given) [Reserpine] showed a cell number of 86.3.

`Nc1nc(=O)c2ncn(CCC(CO)CO)c2[nH]1` [Penciclovir] displayed a cell number of 103.

The compound `CCOc1ccc2c(c1)C(C)=CC(C)(C)N2` [Ethoxyquin] displayed a cell number of 104.

On to `Cl.Cl.c1cnc(N2CCN(Cc3ccc4c(c3)OCO4)CC2)nc1` [Piribedil.2HCl], for which the cell number was 98.2.

For `CN(C)CCOC(c1ccccc1)c1ccccc1.Cl` [Diphenhydramine hydrochloride], the cell number was 105.
